In all, about 5,500 compounds went through this assay and about 2,000 (36%) were called active. Not shown: some 18% with an inconclusive outcome. Rule as the data show it: active = normalized growth mostly below about 0.91 (no sharp cut-off); inconclusive = no clear call, values can overlap the other calls; inactive = mostly above about 0.92. Some of the results follow.
Experiment: chemical genetic growth profiling, strain panel (AID 1159580);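 also: tested at 20 µM; growth read once vehicle control cultures reached saturation at 30 °C; 1 = growth at the plate median or of vehicle wells; lower values mean less growth of the strain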
Settings: growth OD

Measured: normalized growth

COc1ccc2c(c1)O[C@H]1c3ccc(OC)cc3OC[C@@H]21
inactive: S. cerevisiae deletion strains, locus YJR075W, strain HOC1, hits give low values 0.969 | S. cerevisiae deletion strains, locus YKL068W, hits give low values 0.99 | S. cerevisiae deletion strains, locus YKL085W, strain MDH1 (second series), hits give low values 0.98 | S. cerevisiae deletion strains, locus YKL085W, strain MDH1, hits give low values 0.98 | S. cerevisiae deletion strains, locus YKL160W, strain elf1, hits give low values 1.03 | S. cerevisiae deletion strains, locus YKL190W, strain CNB1, hits give low values 1.01 | S. cerevisiae deletion strains, locus YKR001C, strain vps1, hits give low values 0.936 | S. cerevisiae deletion strains, locus YKR026C, strain gcn3, hits give low values 1.02 | S. cerevisiae deletion strains, locus YKR091W, strain srl3, hits give low values 1.03 | S. cerevisiae deletion strains, locus YLL001W, strain dnm1, hits give low values 1.02 | S. cerevisiae deletion strains, locus YLL026W, hits give low values 1.03 | S. cerevisiae deletion strains, locus YLL041C, strain sdh2, hits give low values 1.03 | S. cerevisiae deletion strains, locus YLR027C, strain aat2, hits give low values 1.01 | S. cerevisiae deletion strains, locus YLR039C, strain RIC1, hits give low values 0.767 | S. cerevisiae deletion strains, locus YLR058C, strain SHM2, hits give low values 0.957 | S. cerevisiae deletion strains, locus YLR102C, strain apc9, hits give low values 0.949 | S. cerevisiae deletion strains, locus YLR113W, strain HOG1, hits give low values 1.02 | S. cerevisiae deletion strains, locus YLR221C, strain rsa3, hits give low values 1.02 | S. cerevisiae deletion strains, locus YLR258W, strain gsy2, hits give low values 1.03 | S. cerevisiae deletion strains, locus YLR262C, strain YPT6 (second series), hits give low values 1 | S. cerevisiae deletion strains, locus YLR262C, strain YPT6, hits give low values 0.744 | S. cerevisiae deletion strains, locus YLR268W, strain sec22, hits give low values 0.9 | S. cerevisiae deletion strains, locus YLR320W, strain mms22, hits give low values 1.02 | S. cerevisiae deletion strains, locus YLR330W, strain CHS5, hits give low values 0.975 | S. cerevisiae deletion strains, locus YLR342W, strain FKS1, hits give low values 1.02 | S. cerevisiae deletion strains, locus YLR357W, strain rsc2, hits give low values 0.99 | S. cerevisiae deletion strains, locus YLR370C, strain arc18, hits give low values 1.03 | S. cerevisiae deletion strains, locus YLR371W, strain rom2, hits give low values 0.972 | S. cerevisiae deletion strains, locus YLR384C, strain iki3, hits give low values 1.03 | S. cerevisiae deletion strains, locus YML016C, strain PPZ1, hits give low values 0.985 | S. cerevisiae deletion strains, locus YML120C, strain ndi1, hits give low values 1.02 | S. cerevisiae deletion strains, locus YML124C, strain tub3, hits give low values 0.95 | S. cerevisiae deletion strains, locus YMR058W, strain fet3, hits give low values 1.02 | S. cerevisiae deletion strains, locus YMR078C, strain ctf18, hits give low values 0.915 | S. cerevisiae deletion strains, locus YMR125W, strain sto1, hits give low values 1.02 | S. cerevisiae deletion strains, locus YMR129W, hits give low values 1.03 | S. cerevisiae deletion strains, locus YMR205C, strain PFK2, hits give low values 1.04 | S. cerevisiae deletion strains, locus YMR223W, strain ubp8, hits give low values 0.92 | S. cerevisiae deletion strains, locus YMR231W, strain pep5, hits give low values 1.03 | S. cerevisiae deletion strains, locus YMR307W, strain GAS1, hits give low values 0.927 | S. cerevisiae deletion strains, locus YNL067W, strain RPL9B, hits give low values 0.989 | S. cerevisiae deletion strains, locus YNL071W, strain lat1, hits give low values 1.01 | S. cerevisiae deletion strains, locus YNL153C, strain GIM3, hits give low values 0.953 | S. cerevisiae deletion strains, locus YNL183C, strain NPR1, hits give low values 0.946 | S. cerevisiae deletion strains, locus YNL209W, strain ssb2, hits give low values 1.01 | S. cerevisiae deletion strains, locus YNL233W, strain BNI4, hits give low values 0.953 | S. cerevisiae deletion strains, locus YNL248C, strain rpa49, hits give low values 1.02 | S. cerevisiae deletion strains, locus YNL250W, strain rad50, hits give low values 0.993 | S. cerevisiae deletion strains, locus YNL271C, strain bni1, hits give low values 0.944 | S. cerevisiae deletion strains, locus YNL322C, strain KRE1 (second series), hits give low values 1.04 | S. cerevisiae deletion strains, locus YNR049C, strain mso1, hits give low values 1.02 | S. cerevisiae deletion strains, locus YNR052C, strain pop2, hits give low values 0.963 | S. cerevisiae deletion strains, locus YOL012C, strain htz1 1.39 | S. cerevisiae deletion strains, locus YOR001W, strain rrp6, hits give low values 1.02 | S. cerevisiae deletion strains, locus YOR061W, strain CKA2, hits give low values 0.997 | S. cerevisiae deletion strains, locus YOR069W, strain VPS5, hits give low values 0.982 | S. cerevisiae deletion strains, locus YOR070C, strain gyp1, hits give low values 1.01 | S. cerevisiae deletion strains, locus YOR080W, strain dia2, hits give low values 1.02 | S. cerevisiae deletion strains, locus YOR083W, strain WHI5, hits give low values 1.03 | S. cerevisiae deletion strains, locus YOR106W, strain vam3, hits give low values 1.03 | S. cerevisiae deletion strains, locus YOR136W, strain idh2, hits give low values 0.953 | S. cerevisiae deletion strains, locus YOR144C, strain elg1, hits give low values 0.951 | S. cerevisiae deletion strains, locus YOR231W, strain MKK1, hits give low values 0.979 | S. cerevisiae deletion strains, locus YOR265W, strain rbl2, hits give low values 1.03 | S. cerevisiae deletion strains, locus YOR270C, strain vph1, hits give low values 1.01 | S. cerevisiae deletion strains, locus YOR290C, strain snf2, hits give low values 1.04 | S. cerevisiae deletion strains, locus YOR316C, strain cot1, hits give low values 0.962 | S. cerevisiae deletion strains, locus YPL051W, strain arl3, hits give low values 1.03 | S. cerevisiae deletion strains, locus YPL078C, strain atp4, hits give low values 1.04 | S. cerevisiae deletion strains, locus YPL106C, strain sse1, hits give low values 1.03 | S. cerevisiae deletion strains, locus YPL240C, strain hsp82, hits give low values 1.02 | S. cerevisiae deletion strains, locus YPL241C, strain CIN2, hits give low values 0.982 | S. cerevisiae deletion strains, locus YPL256C, strain CLN2, hits give low values 0.939 | S. cerevisiae deletion strains, locus YPR119W, strain clb2, hits give low values 0.939 | S. cerevisiae deletion strains, locus YPR141C, strain kar3, hits give low values 0.975 | S. cerevisiae strains, strain wild type, hits give low values 1.01
active: S. cerevisiae deletion strains, locus YKL009W, strain mrt4, hits give low values 0.837 | S. cerevisiae deletion strains, locus YLR418C, strain cdc73, hits give low values 0.691 | S. cerevisiae deletion strains, locus YML032C, strain rad52, hits give low values 0.873 | S. cerevisiae deletion strains, locus YNL298W, strain CLA4, hits give low values 0.908 | S. cerevisiae deletion strains, locus YNL307C, strain MCK1, hits give low values 0.475 | S. cerevisiae deletion strains, locus YOL147C, strain pex11, hits give low values 0.886 | S. cerevisiae deletion strains, locus YOR184W, strain ser1, hits give low values 0.685 | S. cerevisiae deletion strains, locus YPR163C, strain tif3, hits give low values 0.677 | S. cerevisiae deletion strains, locus YPR167C, strain met16, hits give low values 0.907 | S. cerevisiae deletion strains, strain wtn01, hits give low values 0.886

From PubChem BioAssay AID1159580 (chemical genetic matrix, 2015)
